CHX counter: Cycloheximide Counterscreen for Small Molecule Inhibitors of Shiga Toxin; cell reporter, cycloheximide protein synthesis inhibition counterscreen; max response, %; 12% of 300,000 active; in the data active = max response mostly above about 13%, no sharp cut-off; inactive = mostly below about 14%; note: read at 38.3 µM for the half of the compounds with a filed dose; 0% is about no effect
LmPK inh: qHTS Assay for Inhibitors of Leishmania Mexicana Pyruvate Kinase (LmPK); purified LmPK, Kinase-Glo ATP luminescence, 1 h; 0.37% of 290,000 active; Potency, µM (highest dose often 57.5 µM), without a hit: at the highest dose activity change, negative = inhibition, hits mostly inhibitors; active = well fitted curve in the direction sought with a large enough effect; inconclusive = small, poorly fitted or top-dose-only effect, or another doubt; inactive = no such curve, though single readings can be large; an effect the other way counts as inactive or inconclusive; note: potency is the fitted concentration of half-maximal effect; % is set by controls: 0 for no effect and ±100 for the full control effect
Target sequence (Q27686 whole entry, looked up): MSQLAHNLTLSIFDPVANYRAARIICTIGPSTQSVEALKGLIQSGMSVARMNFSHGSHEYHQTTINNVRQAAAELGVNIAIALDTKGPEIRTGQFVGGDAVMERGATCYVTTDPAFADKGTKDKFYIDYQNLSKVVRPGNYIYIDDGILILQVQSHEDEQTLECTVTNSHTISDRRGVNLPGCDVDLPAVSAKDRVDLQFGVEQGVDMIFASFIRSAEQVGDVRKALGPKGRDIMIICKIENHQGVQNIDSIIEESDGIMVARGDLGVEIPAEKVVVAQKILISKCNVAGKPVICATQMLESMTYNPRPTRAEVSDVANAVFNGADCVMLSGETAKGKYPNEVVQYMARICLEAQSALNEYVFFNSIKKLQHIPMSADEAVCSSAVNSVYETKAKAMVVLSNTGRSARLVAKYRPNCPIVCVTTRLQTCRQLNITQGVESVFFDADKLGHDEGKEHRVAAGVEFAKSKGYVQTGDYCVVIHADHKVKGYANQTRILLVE
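qHTS format; LmPK 0.1 nM; substrates PEP 0.5 mM and ADP 0.1 mM. One-hour room-temperature incubation, then coupled luciferase luminescence; 0.5 nM enzyme wells mark activation.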
SARS PLP yeast: qHTS of Yeast-based Assay for SARS-CoV PLP | S. cerevisiae expressing SARS-CoV PLpro, growth rescue | Potency, µM (doses to about 32.9 µM), inactives show at the top dose activity, positive = growth rescue, usual class: activators | 0.19% of 330,000 active | AID 485353, 2010; note: potency is the fitted concentration of half-maximal effect; 0% is about no effect; nearly all actives have a fitted effect of over 55% in size
Tb PYK inh: qHTS of Trypanosoma Brucei Inhibitors. pyruvate kinase (Trypanosoma brucei), Q57TT1. TbPYK enzyme, Kinase-Glo Plus ATP luminescence, 45 min. Potency, µM (series often up to 76.8 µM), inactives show top-dose activity, negative = inhibition, usual class: inhibitors. 0.12% of 410,000 active; active = well fitted curve in the direction sought with a large enough effect; inconclusive = small, poorly fitted or top-dose-only effect, or another doubt; inactive = no such curve, though single readings can be large; an effect the other way counts as inactive or inconclusive; note: potency is the fitted concentration of half-maximal effect; % is set by controls: 0 for no effect and ±100 for the full control effect; nearly all actives have a fitted effect of over 50% in size
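Glycolytic pyruvate kinase of T. brucei was incubated with substrate, test compound and 130 uM ADP for 45 minutes at room temperature. Luminescent Kinase-Glo Plus signal was measured after 10 minutes.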
Shiga inhibitor: A qHTS for Small Molecule Inhibitors of Shiga Toxin; inhibition, % at 38.7 µM; Vero cells, Shiga toxin protein synthesis inhibition reporter; 9.2% of 290,000 active; in the data active = inhibition mostly above about 28%, no sharp cut-off; inactive = mostly below about 43%; note: 0% is about no effect
NS1 inh: qHTS Assay for Inhibitors of Influenza NS1 Protein Function; 0.4% of 270,000 active; Potency, µM (doses to about 46.1 µM), without a hit: top-dose activity, positive = more growth; AID 2326, 2010; note: potency is the fitted concentration of half-maximal effect; actives are rising curves; nearly all actives have a fitted effect of over 50% in size
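Recovery from NS1-induced slow growth read by OD600 in budding yeast switched to galactose assay medium (pH 6.0, -URA) at 1:100 dilution. Compound 23 nl per well; the matching strain lacking NS1 serves as control.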
Active calls of the source: *; u = inconclusive; x = not tested or not shown; [ ] = remark or other dose. Many of the other results were omitted from the sample, so hits are more common in it than they were. Unless noted, calls come from the whole dose curve.

SMILES	CHX counter	LmPK inh	SARS PLP yeast	Tb PYK inh	Shiga inhibitor	NS1 inh
CCc1ccc(/C=C2\Oc3cc(OS(C)(=O)=O)ccc3C2=O)cc1	14*	1%	-18%	0%	-7	2%
COc1cc(/C=N/Nc2ccccn2)cc(OC)c1O	25*	u	-1%	-32%	63*	x
Cc1nc2ccccc2nc1N/N=C/c1ccc(O)cc1	40*	1%	-3%	-5%	53*	-4%
CC(=O)c1cc2c(cc1NC(=O)CSc1nc3ccc(C)cc3[nH]1)OCO2	20*	2%	15%	-1%	4	3%
COc1ccc(NC(=O)c2ccc(NC(=O)COC(=O)CC(NC(=O)c3ccccc3Cl)c3ccccc3)cc2)cc1 (configuration not stated)	22*	2%	20%	-9%	49	8%
c1ccc2[nH]c(CCCc3nc4ccccc4[nH]3)nc2c1	-2	-2%	-8%	-7%	-5	9%
O=C(CSCCSCC(=O)c1ccco1)c1ccco1	13*	11%	-2%	x	49	9%
Cc1ccc(Nc2nc(N)nc(CSc3nc4ccccc4s3)n2)cc1	37*	1%	-23%	-3%	37*	12%
CS(=O)(=O)c1ccc2nc(NC(=O)c3ccc(NS(=O)(=O)c4ccc(F)c(F)c4)cc3)sc2c1	15	2%	2%	-4%	28	3%
COc1ccc(-c2noc(COc3ccccc3OC)n2)cc1OC	13*	4%	-1%	9%	50*	-33%
O=C(O)c1ccccc1-c1csc(-c2ccccc2)n1	23*	-7%	0%	6%	79*	2%
Nc1nc(CSCc2ccccc2)nc(N2CCOCC2)n1	46*	10%	4%	2%	46*	-2%
COc1ccc2c(c1)C(=O)CC(c1ccc(OC)c(OC)c1)O2 (configuration not stated)	-4	5%	0%	5%	x	3%
Oc1ccc(Cl)cc1C1=Nc2ccccc2N=C(c2cccc(Br)c2)C1	x	x	x	6%	x	x
O=C(Nc1nnc(SCc2ccccc2)s1)c1cccs1	11	-27%	-6%	-6%	22	-6%
Cc1cccc(CN2C(=O)N/C(=C/c3ccc(C)s3)C2=O)c1	23*	7%	-4%	u	47	-6%
CC(=O)c1ccc(OCc2cc(C(=O)NC(C)CCn3cccn3)no2)cc1 (configuration not stated)	66*	-7%	-2%	-4%	111*	-7%
COC(=O)c1nnn(-c2nonc2N)c1CSc1nc2ccccc2s1	21*	-1%	0%	-6%	27	-12%
O=C(O)C(=O)Nc1cccc(C2=NN=N[N]2)c1	x	x	x	0%	x	x
N/C(Cc1nc(-c2ccc(Br)cc2)cs1)=N\O	26*	3%	-1%	5%	78*	x
COc1ccccc1-n1nc(C(=O)O)c2ccccc2c1=O	-2	-1%	-2%	-5%	-3	6%
NS(=O)(=O)c1ccc(N/N=C/c2ccc(O)cc2O)c([N+](=O)[O-])c1	-1	-7%	-2%	1%	17	1%
O=C(c1ccc(-c2ccccc2)c(F)c1)C1CCCN(CCO)C1 (configuration not stated)	15*	1%	0%	-2%	68	2%
Cc1ccc(NC(=S)N(N)CCO)cc1	22	9%	3%	-2%	43*	x
CC(=O)N1CCN(C(=O)CNC(=O)c2ccc(Br)o2)CC1	7	-7%	-4%	0%	-28	10%
SMILES	CHX counter	LmPK inh	SARS PLP yeast	Tb PYK inh	Shiga inhibitor	NS1 inh
CCC(Sc1nc2ncccc2[nH]1)C(=O)Nc1ccccc1F (configuration not stated)	x	x	x	4%	x	x
NC(=O)C1CCN(c2nc(-c3cccs3)cs2)CC1	x	x	6%	-18%	x	x
Cc1cc(/C=C2\SC(=O)N(C)C2=O)c(C)n1-c1ccc(O)cc1	34*	-1%	-15%	-8%	51*	-103%
COc1ccc(NC(=O)Nc2cccc(F)c2)c(OC)c1	17*	-3%	-1%	3%	46	x
Cn1nnnc1SCc1nnc(-c2ccc(F)cc2)o1	22*	5%	1%	6%	39*	-3%
CN1CCN(C(=O)c2cc([N+](=O)[O-])cc([N+](=O)[O-])c2)CC1	3	2%	4%	-2%	-9	u
Cc1cc(C)n(CCC(=O)Nc2ccc(Cl)cc2)n1	x	x	x	-4%	x	x
O=C(NC1=NCCS1)C1COc2ccccc2O1 (configuration not stated)	-8	16µM*	-4%	-20%	-24	-6%
N#Cc1ccccc1OCC(=O)Nc1ccc2c(c1)OCCO2	x	x	-3%	-4%	x	x
O=C(Nc1nccs1)c1cc([N+](=O)[O-])ccc1Cl	3	-7%	-8%	-2%	-4	9%
COC(=O)Cc1csc(NCc2ccccc2)n1	-3	-6%	8%	-1%	1	3%
COc1ccccc1N/N=C(\C#N)C(=N)N1CCOCC1	6	2%	-11%	-1%	14	x
CC1CCc2c(sc(/N=C/c3cccnc3)c2C(N)=O)C1 (configuration not stated)	16*	3%	-1%	-24%	54	-7%
Cc1cccc(OCc2ccc(C(=O)N3CCOCC3)o2)c1	5	-4%	-6%	-1%	7	13%
CC(=O)c1ccc(NC2=NCCCS2)cc1	15	5%	-1%	-7%	10	1%
O=C(Nc1ccc(O)cc1)c1cccc(Oc2ccc([N+](=O)[O-])cc2)c1	2	9%	0%	-3%	15	2%
COc1cc(OC)cc(-c2nc3ccccc3s2)c1	46*	u	-9%	-7%	72*	-42%
COCCNC(=O)COc1ccc(Br)cc1Cl	33*	-3%	12%[6.58 µM]	-7%	42	-6%
CCC1=NN(C(=O)c2ccc(Cl)cc2)C(O)(c2ccc(C)cc2)C1 (configuration not stated)	18*	-6%	-6%	-5%	45*	5%
CC1CCN(C(=O)CSc2nc(-c3ccc(C(C)C)cc3)no2)CC1	x	x	x	2%	x	x
S=C(Nc1ccccc1)N1CCc2ccccc21	14*	11%	1%	-9%	x	11%
O=C(Nc1c(C(=O)N2CCOCC2)cnn1-c1ccccc1)c1ccc(F)cc1	-1	-8%	6%	-2%	-29	-8%
Cc1c(C(=O)Nc2c(F)cccc2F)sc2ncn(Cc3ccccc3F)c(=O)c12	x	x	x	0%	x	x

From PubChem BioAssay
